Test results: the supplement of paper PMC8726507
Values without a mark were called inactive.

system: Plasmodium falciparum NF54-HGL (transmission to Anopheles stephensi); assay: percentage of barcode signal found in uninfected mosquitoes (transmission-blocking activity); higher = stronger blocking of transmission to mosquito, active = 80 or more; settings: 10 µM; gametocyte preincubation time 24 h; readout time post-feed 8 days
Description: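 The mixture was fed to Anopheles stephensi in 96-well plates as blood meals tagged with DNA-barcoded Asaia bacteria. Eight days later, mosquitoes were classed infected or uninfected by luminescence (mean + 5 SD of unfed controls). Barcodes were quantified by Luminex MagPlex-TAG in the pooled uninfected and infected Asaia cultures, background-corrected, and the score is % of barcode signal in uninfected mosquitoes = 100*Iu/(Iu+Ii).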

Structure (SMILES) | percentage of barcode signal found in uninfected mosquitoes
O=C(CCC1CCCCC1)Nc1cccc(-c2nnc(-c3ccco3)o2)c1 | 67.5%
CCN(CC)CCCCCCNc1cc(OC)cc2c(C)ccnc12 | 55.8%
CCc1c(C)nc(-n2nc(C)cc2NC(=O)c2ccccc2SC)[nH]c1=O | 53.6%
CS(=O)(=O)c1ccc(C(=O)N(CC2CCCO2)c2nc3ccccc3s2)cc1[N+](=O)[O-] (stereo not given) | 63.1%
CC(=O)NC[C@H]1CN(c2ccc(N3CCSCC3)c(F)c2)C(=O)O1 | 24.7%
CCc1nc2ccccc2n1CC(O)COc1cc(C)ccc1Cl (stereo not given) | 41.3%
O=C(Nc1ccc(F)c(-c2nc3cc(-c4ccccc4)cnc3[nH]2)c1)N1CCCC1 | 35.5%
CCOc1ccccc1C(=O)Nc1cccc(-c2nc3ncccn3c2C)c1 | 78.8%
Cc1nc2ccccn2c1C(=O)NCc1ccc(Cl)cc1 | 48.8%
O=C(Nc1ccc2c(c1)B(O)OC2)c1ccccc1C(F)(F)F | 84.1% (active)
N#Cc1nc(-c2ccccc2)oc1S(=O)(=O)c1ccc(Cl)cc1 | 72.7%
COc1cccn2c(C(=O)N3CCCCC3)c(C(F)(F)F)nc12 | 27.1%
Cc1[nH]c2ccccc2c1C(c1cccs1)N1CCN(C)CC1 (stereo not given) | 43.7%
Cc1cccc(Cn2ccc(NC(=O)c3ccc4c(c3)OCO4)n2)c1 | 42.9%
COc1ccc(C2=NN(C3CCCCCC3)C(=O)[C@@H]3CC=CC[C@H]23)cc1OCCCCOc1ccc(-c2nn[nH]n2)cc1 | 63.6%
